Laboratory results as given in PubChem BioAssay (Tox21).
Results filed as inconclusive are left out. Active and inactive are the calls of the source. Unless noted, calls follow the shape of the dose curve; as a rule, active = well fitted curve in the direction sought with a large enough effect in the repeat runs; inconclusive = weak or mixed curves; inactive = no such curve, though single readings can be large; an effect the other way counts as inactive or inconclusive.

Tests used:
[1] = qHTS assay to identify aromatase inhibitors - cell viability counter screen (AID 743084);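 also: cells stimulated with testosterone during compound exposure; nearly all actives have a fitted effect of over 55% in size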
[2] = target: Aryl hydrocarbon receptor (Homo sapiens) (UniProt P35869); assay: qHTS assay to identify small molecule that activate the aryl hydrocarbon receptor (AhR) signaling pathway (AID 743085);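 also: HG2L7.5c1 human HepG2 liver cells with stably integrated DRE-driven firefly reporter; series mostly up to about 70 µM; nearly all actives have a fitted effect of over 15% in size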
Sequence of Aryl hydrocarbon receptor (Homo sapiens) (P35869 whole entry, looked up): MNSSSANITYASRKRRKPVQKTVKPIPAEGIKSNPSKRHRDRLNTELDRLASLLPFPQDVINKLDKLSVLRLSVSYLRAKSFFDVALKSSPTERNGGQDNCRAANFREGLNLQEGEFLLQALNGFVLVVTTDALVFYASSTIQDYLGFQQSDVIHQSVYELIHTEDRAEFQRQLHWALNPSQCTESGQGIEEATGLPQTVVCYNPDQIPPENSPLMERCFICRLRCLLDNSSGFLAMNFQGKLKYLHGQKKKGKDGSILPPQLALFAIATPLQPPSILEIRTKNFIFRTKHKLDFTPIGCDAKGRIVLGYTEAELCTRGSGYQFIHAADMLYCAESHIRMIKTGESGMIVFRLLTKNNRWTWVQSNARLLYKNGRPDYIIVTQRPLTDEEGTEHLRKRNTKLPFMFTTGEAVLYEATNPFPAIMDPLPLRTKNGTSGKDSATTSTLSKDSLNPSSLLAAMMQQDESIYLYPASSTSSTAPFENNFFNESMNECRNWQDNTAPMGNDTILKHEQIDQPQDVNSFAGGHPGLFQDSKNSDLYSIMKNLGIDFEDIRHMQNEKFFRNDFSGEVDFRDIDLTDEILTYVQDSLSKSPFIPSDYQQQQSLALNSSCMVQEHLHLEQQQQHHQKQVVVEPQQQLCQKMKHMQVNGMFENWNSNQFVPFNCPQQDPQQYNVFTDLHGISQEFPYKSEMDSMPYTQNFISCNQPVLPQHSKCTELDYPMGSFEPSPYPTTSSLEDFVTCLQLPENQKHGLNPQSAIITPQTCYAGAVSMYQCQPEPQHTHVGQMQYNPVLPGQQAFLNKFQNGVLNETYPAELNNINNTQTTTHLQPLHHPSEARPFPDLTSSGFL
Summary of the method: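 Measured in HG2L7.5c1 cells: CellTiter-Fluor signal (30 min incubation, 37C) for viability, then luciferase luminescence (30 min, room temperature). Compound contact time was 24 h at 37C, following a 5 h pre-incubation.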

[3] = qHTS assay to identify small molecule that activate the aryl hydrocarbon receptor (AhR) signaling pathway - cell viability counter screen (AID 743086);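 also: HepG2 liver cells carrying the AhR DRE luciferase reporter; series mostly up to about 70 µM; nearly all actives have a fitted effect of over 45% in size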
Summary of the method: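 Cytotoxicity counter screen: CellTiter-Fluor signal (30 min, 37 C) in 4000 HepG2 cells/well carrying the DRE-luciferase reporter, following 24 h compound exposure at 37 C.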

[4] = target: Peroxisome proliferator-activated receptor gamma (Homo sapiens) (UniProt P37231); assay: qHTS assay to identify small molecule agonists of the peroxisome proliferator-activated receptor gamma (PPARg) signaling pathway (AID 743094; active = well fitted activation curve with a large enough effect in the signal ratio in the repeat runs, not every such curve was filed as active; the % refers to the signal ratio)
Sequence of Peroxisome proliferator-activated receptor gamma (Homo sapiens) (P37231 whole entry, looked up): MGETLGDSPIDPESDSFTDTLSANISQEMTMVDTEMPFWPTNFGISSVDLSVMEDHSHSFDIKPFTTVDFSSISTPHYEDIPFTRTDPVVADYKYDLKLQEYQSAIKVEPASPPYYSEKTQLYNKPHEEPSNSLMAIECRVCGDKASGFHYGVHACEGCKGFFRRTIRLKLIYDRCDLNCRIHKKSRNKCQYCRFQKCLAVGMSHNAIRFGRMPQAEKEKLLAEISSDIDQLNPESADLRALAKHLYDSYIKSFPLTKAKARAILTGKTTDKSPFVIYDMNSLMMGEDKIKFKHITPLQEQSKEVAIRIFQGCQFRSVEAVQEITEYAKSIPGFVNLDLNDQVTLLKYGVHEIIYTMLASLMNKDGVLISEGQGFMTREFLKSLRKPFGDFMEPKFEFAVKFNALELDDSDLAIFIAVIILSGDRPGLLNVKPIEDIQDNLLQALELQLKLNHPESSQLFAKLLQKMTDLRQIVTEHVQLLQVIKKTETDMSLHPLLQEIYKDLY
Summary of the method: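 HEK293H PPARg-bla cells, 5 h settle at 37C/5% CO2; compound (DMSO) 17 h, 37C; B/G FRET substrate 1 h RT; fluorescence intensity read-out. qHTS format.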

[5] = qHTS assay to identify small molecule antagonists of the peroxisome proliferator-activated receptor gamma (PPARg) signaling pathway - cell viability counter screen (AID 743194); also: nearly all actives have a fitted effect of over 55% in size
Summary of the method: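 Viability was measured as CellTiter-Glo luminescence in GeneBLAzer PPARg UAS-bla HEK293H cells. These cells had been exposed 17 h at 37 C to compounds together with rosiglitazone at 50 nM final, with the beta-lactamase readout taken in the same wells.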

[6] = qHTS assay for small molecule agonists of the antioxidant response element (ARE) signaling pathway (AID 743202; active = well fitted activation curve with a large enough effect in the signal ratio in the repeat runs, not every such curve was filed as active; the % refers to the signal ratio)
Summary of the method: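 Beta-lactamase reporter activity, read as fluorescence intensity, reflects ARE/Nrf2 pathway induction in HepG2 cells after 16 h compound exposure at 37 C; substrate loading was 2 h at room temperature.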

[7] = qHTS assay for small molecule agonists of the antioxidant response element (ARE) signaling pathway - cell viability counter screen (AID 743203; calls by dose curve; also: nearly all actives have a fitted effect of over 55% in size)
Summary of the method: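 Luminescence read-out (CellTiter-Glo, 30 min at room temperature) measured cell viability in the same wells as the ARE beta-lactamase reporter. HepG2 ARE-bla cells were treated with compounds for 16 hrs at 37C/5% CO2.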

[8] = qHTS assay for small molecule activators of the heat shock response signaling pathway - cell viability counter screen (AID 743209); also: nearly all actives have a fitted effect of over 50% in size
Summary of the method: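 HSE-bla HeLa; 1500 cells/well; overnight 37 C, 5% CO2; compound 5 h 37 C; LiveBLAzer B/G substrate 2.5 h RT; CellTiter-Glo 30 min RT; luminescence.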

[9] = qHTS assay for small molecule activators of the heat shock response signaling pathway (AID 743210; active = well fitted activation curve with a large enough effect in the signal ratio in the repeat runs, with a control signal flat, not every such curve was filed as active; the % refers to the signal ratio;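 also: HeLa cells with beta-lactamase reporter driven by heat shock elements; series mostly up to about 63 µM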)
Summary of the method: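 Fluorescence from a cleaved B/G FRET substrate (2.5 h, room temp) reports HSE-driven beta-lactamase in HeLa cells treated 5 h at 37 C with DMSO-dissolved compounds.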

[10] = qHTS assay to identify small molecule agonists of the peroxisome proliferator-activated receptor delta (PPARd) signaling pathway - cell viability counter screen (AID 743211); also: nearly all actives have a fitted effect of over 55% in size
Summary of the method: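 Following 5 h plating at 37 C and 5% CO2, PPARd UAS-bla HEK293H cells took up test compounds for 17 h. Viability was quantified by luminescence 30 min after CellTiter-Glo addition at room temperature.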

[11] = target: Peroxisome proliferator-activated receptor delta (Homo sapiens) (UniProt Q03181); assay: qHTS assay to identify small molecule agonists of the peroxisome proliferator-activated receptor delta (PPARd) signaling pathway (AID 743212; calls by dose curve)
Sequence of Peroxisome proliferator-activated receptor delta (Homo sapiens) (Q03181 whole entry, looked up): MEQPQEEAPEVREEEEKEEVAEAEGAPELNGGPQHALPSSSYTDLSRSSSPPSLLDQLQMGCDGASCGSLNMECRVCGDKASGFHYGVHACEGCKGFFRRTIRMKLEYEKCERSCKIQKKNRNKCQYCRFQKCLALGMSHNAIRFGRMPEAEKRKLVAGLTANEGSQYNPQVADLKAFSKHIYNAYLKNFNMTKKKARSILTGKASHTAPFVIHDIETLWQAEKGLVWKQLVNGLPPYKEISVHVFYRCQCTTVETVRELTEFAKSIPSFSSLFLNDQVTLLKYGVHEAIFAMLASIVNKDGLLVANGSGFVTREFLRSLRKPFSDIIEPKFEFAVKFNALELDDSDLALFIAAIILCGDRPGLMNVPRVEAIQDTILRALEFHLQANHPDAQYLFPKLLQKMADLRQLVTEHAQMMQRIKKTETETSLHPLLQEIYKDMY
Summary of the method: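 Steps: seed PPARd-bla HEK293H cells; incubate 5 h, 37 C, 5% CO2; add compounds in DMSO; incubate, 37 C; add LiveBLAzer B/G FRET substrate; hold 2 h at room temperature; measure fluorescence.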

[12] = qHTS assay to identify small molecule antagonists of the peroxisome proliferator-activated receptor delta (PPARd) signaling pathway - cell viability counter screen (AID 743213); also: nearly all actives have a fitted effect of over 50% in size
Summary of the method: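 Luminescence from CellTiter-Glo, added after the bla read and incubated 30 min at room temperature, gives viability of HEK293H PPARd-bla cells exposed to compounds for 17 h at 37 C with 300 nM L165041.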

[13] = target: Peroxisome proliferator-activated receptor delta (Homo sapiens) (UniProt Q03181); assay: qHTS assay to identify small molecule antagonists of the peroxisome proliferator-activated receptor delta (PPARd) signaling pathway (AID 743215; active = well fitted inhibition curve with a large enough effect in the signal ratio in the repeat runs, not every such curve was filed as active; the % refers to the signal ratio;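 also: cells stimulated with agonist L165041 at 300 nM final during compound exposure; series mostly up to about 62 µM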)
Summary of the method: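 HEK293H GeneBLAzer PPARd UAS-bla reporter cells; cpd + L165041 300 nM final, 17 h 37 C; LiveBLAzer B/G FRET substrate 2 h RT; fluorescence intensity read-out. Antagonist mode.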

[14] = target: Bile acid receptor (Homo sapiens) (UniProt Q96RI1); assay: qHTS assay to identify small molecule antagonists of the farnesoid-X-receptor (FXR) signaling pathway (AID 743217; active = well fitted inhibition curve with a large enough effect in the signal ratio in the repeat runs, not every such curve was filed as active; the % refers to the signal ratio)
Sequence of Bile acid receptor (Homo sapiens) (Q96RI1 whole entry, looked up): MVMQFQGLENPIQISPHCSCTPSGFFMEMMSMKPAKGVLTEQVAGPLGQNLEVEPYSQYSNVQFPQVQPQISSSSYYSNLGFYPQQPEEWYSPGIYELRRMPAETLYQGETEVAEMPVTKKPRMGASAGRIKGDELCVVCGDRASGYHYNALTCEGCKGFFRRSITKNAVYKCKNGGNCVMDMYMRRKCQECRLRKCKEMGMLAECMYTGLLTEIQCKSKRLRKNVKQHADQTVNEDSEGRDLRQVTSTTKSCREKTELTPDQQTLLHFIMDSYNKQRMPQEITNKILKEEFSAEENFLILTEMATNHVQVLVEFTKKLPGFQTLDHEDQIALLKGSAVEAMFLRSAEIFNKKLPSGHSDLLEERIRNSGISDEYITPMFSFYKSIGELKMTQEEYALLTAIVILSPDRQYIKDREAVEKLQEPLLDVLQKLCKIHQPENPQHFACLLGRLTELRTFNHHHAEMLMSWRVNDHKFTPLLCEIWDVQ
Summary of the method: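 Read-out: beta-lactamase FRET fluorescence (LiveBLAzer B/G substrate, 2 h, room temperature) in GeneBLAzer FXR-UAS-bla HEK 293T cells. Compounds were co-dosed with 50 uM chenodeoxycholic acid (final) and incubated 16 h at 37 °C.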

[15] = qHTS assay to identify small molecule agonists of the farnesoid-X-receptor (FXR) signaling pathway - cell viability counter screen (AID 743218); also: nearly all actives have a fitted effect of over 45% in size
Summary of the method: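 Luminescence from CellTiter-Glo, read after 30 min at RT, reports viability of GeneBLAzer FXR-UAS-bla HEK 293T cells treated 16 h with compounds in the wells used for the beta-lactamase reporter.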

[16] = target: Bile acid receptor (Homo sapiens) (UniProt Q96RI1); assay: qHTS assay to identify small molecule agonists of the farnesoid-X-receptor (FXR) signaling pathway (AID 743220; active = well fitted activation curve with a large enough effect in the signal ratio in the repeat runs, not every such curve was filed as active; the % refers to the signal ratio)
Summary of the method: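 FXR-UAS-bla HEK 293T cells carrying a UAS-driven beta-lactamase reporter were plated for 5 h at 37C/5% CO2, then exposed to DMSO-dissolved Tox21 10K compounds for 16 h at 37C. A LiveBLAzer B/G FRET substrate was loaded for 2 h at room temperature before fluorescence reading.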

[17] = qHTS assay to identify small molecule antagonists of the farnesoid-X-receptor (FXR) signaling pathway - cell viability counter screen (AID 743221; active = well fitted cell-killing curve with a large enough effect in the repeat runs, not every such curve was filed as active; also: nearly all actives have a fitted effect of over 50% in size)
Summary of the method: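 Compound effects on cell number were measured as CellTiter-Glo luminescence in HEK 293T cells expressing FXR-UAS-bla, after 16 h at 37 C with 50 uM CDCA (final).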

[18] = target: Peroxisome proliferator-activated receptor gamma (Homo sapiens) (UniProt P37231); assay: qHTS assay to identify small molecule antagonists of the peroxisome proliferator-activated receptor gamma (PPARg) signaling pathway (AID 743191; calls by dose curve; also: series mostly up to about 63 µM; nearly all actives have a fitted effect of over 30% in size)
Summary of the method: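 Beta-lactamase reporter under UAS control in HEK293H PPARg-bla cells; compound treatment 17 h at 37C. Read-out: fluorescence intensity after 1 h room-temperature incubation with LiveBLAzer B/G FRET substrate.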

[19] = target: Vitamin D3 receptor (Homo sapiens) (UniProt P11473); assay: qHTS assay to identify small molecule agonists of the vitamin D receptor (VDR) signaling pathway (AID 743222; calls by dose curve)
Sequence of Vitamin D3 receptor (Homo sapiens) (P11473 whole entry, looked up): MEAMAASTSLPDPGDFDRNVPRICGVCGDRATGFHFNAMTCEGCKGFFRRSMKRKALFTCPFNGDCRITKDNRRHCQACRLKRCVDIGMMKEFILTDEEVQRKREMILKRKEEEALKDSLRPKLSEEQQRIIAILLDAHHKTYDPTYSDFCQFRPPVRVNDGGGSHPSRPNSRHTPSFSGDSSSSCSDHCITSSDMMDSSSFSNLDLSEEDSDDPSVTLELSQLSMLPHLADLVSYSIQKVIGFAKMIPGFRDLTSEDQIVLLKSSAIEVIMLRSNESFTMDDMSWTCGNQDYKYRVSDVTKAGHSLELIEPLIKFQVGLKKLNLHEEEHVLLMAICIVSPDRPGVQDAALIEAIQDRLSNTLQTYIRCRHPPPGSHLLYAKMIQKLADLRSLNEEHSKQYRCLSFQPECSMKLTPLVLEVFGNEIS
Summary of the method: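 Beta-lactamase reporter readout (LiveBLAzer B/G FRET, 2 h RT) in VDR-bla cells after 16 h compound treatment at 37C, 5% CO2; cells pre-incubated 4 h before pin transfer of DMSO solutions.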

[20] = target: Vitamin D3 receptor (Homo sapiens) (UniProt P11473); assay: qHTS assay to identify small molecule antagonists of the vitamin D receptor (VDR) signaling pathway (AID 743223; active = well fitted inhibition curve with a large enough effect in the signal ratio in the repeat runs, not every such curve was filed as active; the % refers to the signal ratio)
Summary of the method: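 Beta-lactamase activity in VDR-bla cells is measured by FRET substrate fluorescence (2 h, room temperature) after cells spend 16 h at 37C with test compound and 3 nM final 1alpha,25-dihydroxyvitamin D3.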
% is scaled to controls: 0 for no effect and ±100 for the full control effect.

CCCCCSCCCCC
inactive: Potency [1] | Potency [2] | Potency [3] | outcome [4] | outcome [5] | Potency [6] | Potency [7] | outcome [8] | outcome [9] | Potency [10] | outcome [11] | Potency [12] | Potency [13] | outcome [14] | Potency [15] | outcome [16] | Potency [17]

C[C@](N)(Cc1ccc(O)cc1)C(=O)O
inactive: Potency [1] | Potency [2] | Potency [3] | outcome [4] | activity change, negative = cytotoxicity [5] 4.13% [at 5.95 µM] | activation [6] 6.12% [at 8.36 µM] | viability change, negative = cytotoxic [7] -15% [at 8.36 µM] | activity change, negative = cytotoxicity [8] 1.38% [at 5.95 µM] | activation [9] 0.673% [at 5.95 µM] | activity change, negative = cytotoxicity [10] 3.74% [at 5.95 µM] | viability change, negative = cytotoxic [12] 17.6% [at 6.26 µM] | activity change, negative = inhibition [14] 3.49% [at 5.95 µM] | viability change, negative = cytotoxic [15] 17.1% [at 5.95 µM] | activation [16] 1.44% [at 5.95 µM]

COC(=O)c1cc(C(=O)OC)cc(S(=O)(=O)O)c1
inactive: Potency [1] | Potency [2] | Potency [3] | outcome [4] | Potency [18] | outcome [5] | Potency [7] | outcome [9] | Potency [10] | outcome [11] | Potency [12] | outcome [14] | outcome [16] | Potency [17] | outcome [19] | outcome [20]

O=C1NC(=O)[C@@]2(CCOc3ccc(F)cc32)N1
inactive: Potency [1] | Potency [2] | Potency [3] | outcome [4] | outcome [5] | Potency [6] | Potency [7] | outcome [8] | Potency [10] | outcome [11] | Potency [12] | Potency [15] | Potency [17] | outcome [19] | outcome [20]

CC[N+](C)(C)c1cccc(O)c1
inactive: Potency [1] | Potency [2] | Potency [3] | outcome [4] | Potency [18] | Potency [6] | Potency [7] | outcome [8] | outcome [9] | Potency [10] | outcome [11] | Potency [12] | Potency [13] | outcome [14] | outcome [16] | Potency [17]

CCSC(=O)N(CC(C)C)CC(C)C
inactive: Potency [1] | Potency [2] | Potency [3] | outcome [4] | outcome [5] | Potency [6] | Potency [7] | outcome [8] | outcome [9] | Potency [10] | outcome [11] | Potency [12] | Potency [13] | Potency [17] | outcome [19] | outcome [20]

O=C1CCCN1C1CCCCC1
inactive: Potency [1] | Potency [2] | Potency [3] | outcome [4] | Potency [18] | outcome [5] | Potency [7] | outcome [9] | Potency [10] | Potency [12] | outcome [14] | Potency [15] | outcome [16] | Potency [17] | outcome [19] | outcome [20]

C1CN(CCOCCN2CCOCC2)CCO1
inactive: Potency [1] | Potency [2] | Potency [3] | outcome [4] | Potency [18] | Potency [6] | outcome [8] | Potency [10] | outcome [11] | Potency [12] | Potency [17] | outcome [19] | outcome [20]

CCCN1CCCC[C@H]1C(=O)Nc1c(C)cccc1C
inactive: Potency [1] | Potency [2] | Potency [3] | outcome [4] | outcome [5] | Potency [6] | Potency [7] | outcome [8] | outcome [9] | Potency [10] | outcome [11] | Potency [13] | outcome [14] | Potency [15] | outcome [16] | outcome [20]

C[N+](C)(C)CC(O)CC(=O)[O-] (stereo not given)
inactive: Potency [1] | Potency [2] | Potency [3] | outcome [4] | outcome [5] | Potency [6] | Potency [7] | outcome [8] | outcome [9] | Potency [10] | outcome [11] | Potency [12] | Potency [13] | Potency [15] | Potency [17] | outcome [19] | outcome [20]

CN(C)CCCNCCCN(C)C
inactive: Potency [1] | Potency [2] | Potency [3] | outcome [4] | Potency [18] | Potency [6] | Potency [7] | outcome [8] | Potency [10] | Potency [12] | Potency [15] | Potency [17] | outcome [19] | outcome [20]

O=C(O)CCCc1ccccc1
inactive: Potency [1] | Potency [2] | Potency [3] | outcome [4] | Potency [18] | outcome [5] | Potency [7] | outcome [8] | outcome [9] | Potency [10] | Potency [12] | Potency [15] | Potency [17] | outcome [19] | outcome [20]

FC(F)OC(Cl)C(F)(F)F (stereo not given)
inactive: Potency [1] | Potency [2] | Potency [3] | outcome [4] | Potency [18] | Potency [6] | Potency [7] | outcome [8] | outcome [9] | Potency [10] | outcome [11] | outcome [14] | Potency [15] | outcome [16] | Potency [17]
